From PubChem BioAssay (EPA / NIEHS)
Records with an inconclusive call do not appear. Calls of active or inactive are those of the source. How the source made its calls: active means hit-call score of the fitted dose curve at least 0.9, where 1 is the maximum; inconclusive means response in the unintended direction; inactive means score below 0.9.

Molecular target: zebrafish Thyroid Hormone Receptor alpha (TRa), thraa (gene 30670) (UniProt Q98867)
Assay: ATG_zfTRa_XSP2: Attagene TRANS-FACTORIAL Multi-Species (XSP1) HepG2 Assay for zebrafish Thyroid Hormone Receptor alpha (TRa) (AID 2283832);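 further: actives raise zebrafish TRa-Gal4 reporter transcript above DMSO baseline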
Protocol: ATG_XSP2_multi-species_TRANS is a cell-based, multiplexed assay created by modifying the existing Attagene TRANS-FACTORIAL system to include a panel of nuclear receptors from some or all the following species: human (Homo sapiens), mouse (Mus musculus), frog (Xenopus laevis), zebrafish (Danio rerio), chicken (Gallus gallus), and turtle (Chrysemys picta). The ECOTOX-FACTORIAL format uses HepG2, a human liver cell line, with measurements taken at 24 hours after chemical dosing in a 24-well plate. Xsp2 included 3 nM 6-alpha-fluorotestosterone and 1.5 nM norgestrel to stimulate the androgen receptor.ATG_zfTRa_XSP2 is one of 29 assay components measured or calculated from the ATG_XSP2_multi-species_TRANS assay. It is designed to make measurements of mRNA induction, a form of inducible reporter, as detected with fluorescence intensity signals by Reverse transcription polymerase chain reaction (RT-PCR) and Capillary electrophoresis technology.The assay endpoint ATG_zfTRa_XSP2 was analyzed in the positive analysis fitting direction relative to DMSO as the negative control and baseline of activity. Using a type of inducible reporter, measures of mRNA for gain-of-signal activity can be used to understand the reporter gene at the transcription factor-level as they relate to the gene TR. Furthermore, this assay endpoint can be referred to as a primary readout, because this assay has produced multiple assay endpoints where this one serves a reporter gene function. To generalize the intended target to other relatable targets, this assay endpoint is annotated to the nuclear receptor intended target family, where the subfamily is non-steroidal.
Human liver HepG2 cells are transiently transfected with multiple reporter transcription units (MRTUs) in 6-well plates using FuGene 6 reagent (Roche; 3 ml FuGene/1 mg DNA). The MRTU constructs are regulated by a cis-regulating element (promoter). […] A major difference between the CIS and TRANS system is that in CIS activities of endogenous TFs are measured, whereas the TRANS assay evaluates changes in activities of exogenous, chimeric NR-Gal4 proteins. […] At the end of 24 hour incubation, total RNA was isolated using TriZol reagent (Invitrogen). The isolated RNA is then reverse-transcribed using oligo(dT) primer and Mo-MLV reverse transcriptase (Invitrogen) with DNAse I (Ambion) treatment for 30 min. The one-tenth of the produced cDNA was amplified by PCR using Taq DNA polymerase (Invitrogen) and two reporter sequence-specific primers. The PCR products were fluorescently labeled by primer extension with 6-arboxyfluorescein (6-FAM) 5'-labeled reporter sequence-specific primer (2 min at 95 C, 20 s at 68 C and 10 min at 72 C) and these products were digested with 5U of HpaI (New England Biolabs) for 2h at 37 C. The fragments were purified using Qiaquick PCR columns (Qiagen), analyzed on an ABI 3130xL genetic analyzer (Applied Biosystems) with peak positions identified by using a set of X-rhodamine (ROX)-labeled MapMarker1000 molecular weight standards (BioVentures). The raw capillary electrophoresis data was processed using Attagraph software (Attagene).

zebrafish Thyroid Hormone Receptor alpha (TRa), thraa (gene 30670), sequence (Q98867 whole entry, looked up, the tested form may be a part): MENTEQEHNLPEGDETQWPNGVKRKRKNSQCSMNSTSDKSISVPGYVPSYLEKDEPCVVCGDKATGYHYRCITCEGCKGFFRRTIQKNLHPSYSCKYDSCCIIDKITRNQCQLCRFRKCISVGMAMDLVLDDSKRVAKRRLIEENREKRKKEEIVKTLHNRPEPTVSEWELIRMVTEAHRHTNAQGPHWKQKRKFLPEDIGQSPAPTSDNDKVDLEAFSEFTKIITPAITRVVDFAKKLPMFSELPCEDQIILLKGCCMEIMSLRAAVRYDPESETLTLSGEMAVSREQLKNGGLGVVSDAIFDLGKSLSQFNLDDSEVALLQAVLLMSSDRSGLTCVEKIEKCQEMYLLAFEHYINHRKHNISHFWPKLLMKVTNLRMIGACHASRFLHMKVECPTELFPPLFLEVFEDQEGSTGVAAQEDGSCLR

Row | Structure (SMILES) | outcome | AC50
1 | CO/C=C(/C(=O)OC)c1ccccc1Oc1cc(Oc2ccccc2C#N)ncn1 | inactive | 
2 | CCCN(CCC)c1c([N+](=O)[O-])cc(S(N)(=O)=O)cc1[N+](=O)[O-] |  | 51.1 µM (active)
3 | CCOP(=S)(OCC)SCn1c(=O)oc2cc(Cl)ccc21 | inactive | 
4 | OC(c1ccc(Cl)cc1)(c1cncnc1)c1ccccc1Cl (configuration not stated) | inactive | 
5 | CCCCC(CC)COC(=O)c1ccccc1C(=O)OCC(CC)CCCC (configuration not stated) | inactive | 
6 | COc1ccc(C(c2ccc(OC)cc2)C(Cl)(Cl)Cl)cc1 | inactive | 
7 | COC(=O)N(OC)c1ccccc1COc1ccn(-c2ccc(Cl)cc2)n1 | inactive | 
8 | C#CCOS(=O)OC1CCCCC1Oc1ccc(C(C)(C)C)cc1 (configuration not stated) |  | 163 µM (active)
9 | COP(=S)(OC)Oc1nc(Cl)c(Cl)cc1Cl | inactive | 
10 | CCCCNC(=O)OCC#CI | inactive | 
11 | C=CC1(C)OC(=O)N(c2cc(Cl)cc(Cl)c2)C1=O (configuration not stated) |  | 25.6 µM (active)
12 | CC(C)(C)c1ccc(CSc2cnn(C(C)(C)C)c(=O)c2Cl)cc1 | inactive | 
